Here are results for 14 molecules from PubChem BioAssay (NCI).

The panel holds about 83,000 compounds, 20% with a hit somewhere; the sample as a whole holds those more often.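 48-hour exposure, single concentration, 96-well plates; percent growth endpoint where 0 means no net growth. Active: below 10.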 Unmarked numbers belong to inactive results. The source made the active and inactive calls.

The assay deals with HL-60(TB) leukemia. Kind of assay: NCI-60 one-dose screen, 48 h (100 = growth as untreated, 0 = no growth, -100 = all killed). The settings on record: 10 µM unless noted.
As for `CSC(SC)=C(C#N)c1nc2ccccc2s1`, the growth is 44.6%. For `COc1ccc2nc3cc(Cl)ccc3c(NCCNCC(C)O)c2c1` (centres undefined), the growth was 21.8%. As for `O=C(/C=C/c1ccccn1)c1ccccc1O`, the growth is 13.1%. Regarding `c1ccc(C2=Nc3ccccc3SC2)cc1`, the growth is 107%.

With `COC(=O)c1cccc2c1N(C)c1c(cccc1C(=O)OC)CC2`, the growth was 71.6%.

As for `Cc1cc(Nc2cccc(F)c2)nc(NCc2ccccc2)n1`, the growth is 24.1%.

As for `O=C(NNC(=S)Nc1ccccc1)c1ccccn1`, the growth was -6.25% (active).

For the molecule `CCC(C)C(N)C(=O)NNc1n[nH]c(=S)n1N` (centres undefined), the growth is 100%. In the case of `O=C(Cc1ccc(/C=C/C(=O)c2ncc[nH]2)cc1)Nc1ccc(Br)cc1`, the growth was 0.0282% (active). For the molecule `C=C(C)[C@@H]1CC[C@]2(c3ncc(C)o3)CC[C@]3(C)[C@H](CC[C@@H]4[C@@](C)(CCC#N)[C@H](C(=C)C)CC[C@]43C)[C@@H]12`, the growth is -27.9% [100 µM] (active). Regarding `Cc1cccc(C[C@H](NC(=O)Nc2ccc(Cl)cc2F)C(=O)N[C@@H]2C(=O)N3C[C@H](O)C[C@H]3C(=O)N3CCN(C)C[C@H]3C(=O)N[C@@H](C)C(=O)N3C[C@H](C)C[C@H]3C(=O)O[C@H]2C)c1`, the growth is 32.8%.

On to `CCc1cccc(CC)c1N1C(=O)C=CC1=O`, for which the growth was -7.6% (active). Turning to `COc1ccc(OC)c(-c2cn3nc(-c4c[nH]c5ccc(Br)cc45)sc3n2)c1`, the growth was 86.3%. As to `CN1CCN(Cc2ccc(NC(=O)c3cncc(C#Cc4cnc(N)c5ccc(F)cc45)c3)cc2C(F)(F)F)CC1`, the growth is -27% (active).
